How the values were obtained:
[1] = system: E18 rat cortical neuron-glia co-culture; test: fiber score / MBP score (myelination specific beyond OL differentiation) (ratio); higher = more myelination-specific MBP alignment; conditions: treatment time: 8 days (DIV5-DIV13)
Method in brief: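 Fiber score divided by MBP score is the read-out; fiber score is continuous MBP fiber length per Olig2+ nucleus, and MBP score is thresholded MBP area × intensity per Olig2+ nucleus. Primary E18 rat cortical co-cultures were dissociated with papain and seeded at 20,000 cells/well on poly-d-lysine/laminin 96-well plates. Library compounds at 1 or 5 µM were given in myelination medium from DIV5 to DIV13, after which cells were fixed in 4 % paraformaldehyde, immunostained for MBP and Olig2 with DAPI, and imaged in four 10X fields per well in duplicate wells.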

[2] = system: E18 rat cortical neuron-glia co-culture; test: myelination (MBP fiber length per Olig2+ nucleus), % of 1 µM DAPT response (DMSO = 0) (% of DAPT); higher = more myelination, active = 50 or more; conditions: treatment time: 8 days (DIV5-DIV13)
Method in brief: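 Four 10X fields in each of duplicate wells were analysed after cultures were fixed in 4 % paraformaldehyde and immunostained for MBP and Olig2, with DAPI as the nuclear counterstain. The cultures were papain-dissociated primary E18 rat cortical co-cultures at 20,000 cells/well on poly-d-lysine/laminin 96-well plates, dosed with library compounds at 1 or 5 µM in myelination medium from DIV5 to DIV13. The myelination readout was continuous straight MBP fiber length per Olig2+ nucleus, with 0.1 % DMSO set to 0 and a 1 µM positive control set to 100.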

| Structure (SMILES) | fiber score / MBP score ([1]; 1 µM) | fiber score / MBP score ([1]; 5 µM) | myelination ([2]; 1 µM) | myelination ([2]; 5 µM) |
| --- | --- | --- | --- | --- |
| CC(=O)OCC(CCn1cnc2cnc(N)nc21)COC(C)=O [Famciclovir] | 0.681 | 0.977 | -22.4 (inactive) | -2.76 (inactive) |
| NC[C@H]1CC[C@H](C(=O)Oc2ccc(CCC(=O)O)cc2)CC1 [Cetraxate] | 1.07 | 0.791 | 4.64 (inactive) | -18.2 (inactive) |
| CCOC(=O)C1=C(C)NC(C)=C(C(=O)OC)C1c1cccc([N+](=O)[O-])c1 (configuration not stated) [Nitrendipine] | 0.92 | 1.09 | -7.81 (inactive) | 1.09 (inactive) |
| CC1=Nc2ccc(Cl)cc2S(=O)(=O)N1 [Diazoxide] | 1.25 | 0.573 | 5.81 (inactive) | -18.4 (inactive) |
| O=C(O)COCCN1CCN(C(c2ccccc2)c2ccc(Cl)cc2)CC1 (configuration not stated) [Cetirizine] | 0.908 | 1.11 | -5.85 (inactive) | -4.35 (inactive) |
| O=C(CCNNC(=O)c1ccncc1)NCc1ccccc1 [Nialamide] | 0.859 | 0.524 | -5.76 (inactive) | -19 (inactive) |
| C[C@]12CCC(=O)C=C1CC[C@@H]1[C@@H]2CC[C@@]2(C)[C@H]1CC[C@]2(O)C(=O)CO [Cortodoxone] | 0.514 | 0.781 | -16.7 (inactive) | -9 (inactive) |
| Cc1ccnc2c1NC(=O)c1cccnc1N2C1CC1 [Nevirapine] | 0.687 | 0.851 | -18.6 (inactive) | -6.68 (inactive) |
| CC(=O)OCC(=O)[C@@]12OC(C)(C)O[C@@H]1C[C@H]1[C@@H]3C[C@H](F)C4=CC(=O)C=C[C@]4(C)[C@@]3(F)[C@@H](O)C[C@@]12C [Fluocinonide] | 0.861 | 0.291 | -38 (inactive) | -66.2 (inactive) |
| COc1ccc(CCN(C)CCCC(C#N)(c2ccc(OC)c(OC)c2)C(C)C)cc1OC (configuration not stated) [Verapamil] | 0.856 | 0.533 | -27.2 (inactive) | -53.6 (inactive) |
| CN(C)CCOC(c1ccc(Cl)cc1)c1ccccn1 (configuration not stated) [Carbinoxamine] | 1.21 | 1.23 | 3.25 (inactive) | 8.5 (inactive) |
| NNC(=O)c1ccncc1 [Isoniazid] | 0.85 | 0.914 | -1.03 (inactive) | 0.697 (inactive) |
| CC1CNc2c(cccc2S(=O)(=O)N[C@@H](CCCNC(=N)N)C(=O)N2CC[C@@H](C)C[C@@H]2C(=O)O)C1 (some centres not stated) [Argatroban] | 0.647 | 0.566 | -43.9 (inactive) | -49.9 (inactive) |
| C[C@]12C=CC(=O)C=C1CC[C@@H]1[C@@H]2[C@@H](O)C[C@@]2(C)[C@H]1CC[C@]2(O)C(=O)COC(=O)CCC(=O)O [Prednisolone hemisuccinate] | 0.88 | 1.08 | 1.93 (inactive) | -1.16 (inactive) |
| CCOc1cc(N)c(Cl)cc1C(=O)NCC1CN(Cc2ccc(F)cc2)CCO1 (configuration not stated) [Mosapride] | 0.736 | 0.556 | -41.5 (inactive) | -56.5 (inactive) |
| COc1cc2c(cc1OC)C(=O)C(CC1CCN(Cc3ccccc3)CC1)C2 (configuration not stated) [Donepezil] | 0.462 | 0.277 | -20.8 (inactive) | -26.1 (inactive) |
| NC(=O)c1ncn([C@@H]2O[C@H](CO)[C@@H](O)[C@H]2O)n1 [Ribavirin] | 1.17 | 1.03 | 3.44 (inactive) | 4.23 (inactive) |
| Cc1onc(-c2c(Cl)cccc2Cl)c1C(=O)N[C@@H]1C(=O)N2[C@@H]1SC(C)(C)[C@@H]2C(=O)O [Dicloxacillin] | 1.04 | 0.655 | 5.21 (inactive) | -8.6 (inactive) |

From the supplement of paper PMC4840960
